# Experimental data published in ChEMBL document CHEMBL1157539, “Thousands of chemical starting points for antimalarial lead identification” (Nature, 2010).
# Tested on: HepG2
# Test: GSK_TCMDC: Percent inhibition of human HepG2 cell line. Test compounds present at 10uM.
# Format: functional
row,Structure (SMILES),Inhibition [%]
1,NC(=O)c1sc(-n2cnc3ccccc32)cc1OCc1ccccc1[N+](=O)[O-],10
2,O=C(NCCCCN1CCC(c2ccc([N+](=O)[O-])cc2)CC1)c1ccc(NC(=O)c2ccc(Cl)cc2)cc1,15
3,Cc1cccc(N2C(N)=NC(N)=NC2(C)C)c1C.Cl,0
4,COc1cc2c(cc1C(F)(F)F)N(C(=O)Nc1cc(F)cc(-c3cncnc3)c1)CC2,15
5,CCCCCCOc1ccc(C(=O)N[C@H]2CCN(CCCCCNC(=O)/C=C/c3ccc(Cl)c(Cl)c3)C2)cc1,10
6,Cc1sc(CNCCCNc2cc(=O)c3ccccc3[nH]2)c(I)c1C.Cl,0
7,CCn1cc(C=C2Oc3c(ccc(O)c3CN3CCCCC3)C2=O)c2cc(OC)ccc21,0
8,CS(=O)(=O)Nc1cccc(-c2cnc3[nH]cc(-c4ccc(CN)cc4)c3c2)c1,27
9,CCCCN1CCN(CCCCNc2c3ccccc3nc3ccccc23)CC1.Cl,27
10,COc1cc(Nc2ccnc3cc(-c4ccncc4)ccc23)cc(OC)c1OC.Cl,9
11,CN(c1ccc2c(c1)nc(NCc1ccc(F)cc1)n2C)c1ccnc(Nc2ccc(CS(C)(=O)=O)cc2)n1.Cl,48
12,CC1CN(Cc2cccc(-c3ccc(-c4nc5ccccc5[nH]4)cc3)c2)CC(C)O1.O=C(O)C(F)(F)F (stereo not given),37
13,CO.Cc1nc(N)nc(N)c1OCc1cccc2c1ccc1ccccc12.Cl,54
14,Cc1cccc2nc(-c3cccc(-c4ccc(NC(=O)Cc5ccc[n+]([O-])c5)cc4)c3)[nH]c12,11
15,CC(C)(CNC(=O)[C@H]1CCCN1)c1nc(-c2ccc(Cl)c(O)c2)c(-c2ccncc2)[nH]1.Cl,0
16,Oc1ccc2[nH]c(-c3ccc(F)cc3F)nc2c1CN1CCC(O)(c2ccccc2)CC1,16
17,COc1ccccc1C1CC(c2ccc(Br)cc2)=NN1C(=O)c1ccccc1 (stereo not given),12
18,COc1ccc(S(=O)(=O)Nc2cc(C)cc(Br)c2OC)cc1N1CCN(C(=O)C(Cl)(Cl)Cl)CC1.Cl,9
19,O=C(Nc1ccc(Oc2ccccc2)cc1)N(CCN1CCCC1)Cc1ccc(-c2ccc(CN3CCNCC3)cc2)cc1.O=C(O)C(F)(F)F,48
20,Cc1ccc(CNC(=O)[C@H](CC(C)C)Nc2cc(C)nc(Nc3ccccc3)n2)cc1.O=C(O)C(F)(F)F,12

row,Structure (SMILES),Inhibition [%]
1,Cc1ccc(NC(=S)NC2CCN(CCCCCNC(=O)/C=C/c3ccc(Cl)c(Cl)c3)CC2)cc1Cl,45
2,CCCCCN1C(=O)C(c2ccccc2)(c2ccccc2)N=C1N,18
3,O=C(NCC1CCN(CCN2CCC(c3cn(CCO)c4ccccc34)CC2)CC1)c1ccc(-c2ccc(C(F)(F)F)cc2)cc1,100
4,Fc1ccc(-c2cc(NCCCn3ccnc3)nc(-c3cccnc3)n2)cc1,11
5,COc1ccc2nc3cc(Cl)ccc3c(NCCCCNc3c4ccc(Cl)cc4nc4ccc(OC)cc34)c2c1,20
6,CN(C)CCOc1cc(NC(=O)/C=C/c2cccc3ccccc23)ccc1I,55
7,CCN(CC)/C(=N/C(=N)NCc1ccc(Cl)cc1Cl)NCCCCCCN/C(=N\C(=N)NCc1ccc(Cl)cc1Cl)N(CC)CC,16
8,COc1ccc(CNCc2cccc(-c3ccc(-c4nc5ccccc5[nH]4)cc3)c2)cc1.O=C(O)C(F)(F)F,22
9,CN(C)CCCNC(=O)c1ccccc1Sc1ccccc1C#N.Cl,11
10,Nc1nc2c(ncn2OC[C@H](CO)OCP(=O)(O)O)c(=O)[nH]1,5
11,CCc1ccc(-n2cc(C(=O)c3cc(Br)ccc3O)cc(C#N)c2=O)cc1,9
12,Cn1nc(-c2ccccc2F)c2cc(C(=O)Nc3cccnc3)sc21,5
13,COc1cc2c(cc1S(=O)(=O)c1ccc(COc3ccc(C(F)(F)F)cc3)cc1)CNCC2.Cl,32
14,CCOc1ccc(C(=O)Nc2cc3c(c(C(F)(F)F)c2)CCNC3)cc1Cl.Cl,4
15,Cc1cccc(CNc2nc(C)cc(NCCC(=O)NCc3cccc(F)c3)n2)c1.O=C(O)C(F)(F)F,23
16,CS(=O)(=O)Nc1cccc(-c2cnc3[nH]cc(-c4ccc(CCC(=O)O)cc4)c3c2)c1,7
17,COc1ccc(Nc2nc(C)cc(NCc3ccc(-c4c(C)noc4C)cc3)n2)cc1,48
18,Cc1cc(N[C@@H](CC(C)C)C(=O)Nc2ccccc2)nc(NCCc2ccccc2)n1.O=C(O)C(F)(F)F,0
19,COc1ccc2ccccc2c1CCCCN1CCN(CC(c2ccc(F)cc2)N2CCC(N3CCCC3)CC2)CC1.O=C(O)C(F)(F)F (stereo not given),74
20,Cc1c(C(=O)N(C)C)sc2c1c(=O)n(Cc1ccccc1)c(=O)n2CC(=O)Nc1ccccc1F,13
